# Source: PubChem BioAssay (NCI)
# This is part of a sample that, as a whole, favours compounds with a hit. Of some 83,000 tested, about 20% had one in any assay.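 Method: cells in 96-well plates; compound added at one concentration; 48 h incubation; percent growth measured; values under 10 scored active.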 Values without a mark were called inactive. Activity calls are given as the source filed them.
# System: NCI-H322M lung
# Assay: NCI-60 one-dose screen, 48 h (100 = growth as untreated, 0 = no growth, -100 = all killed)
# Details: 10 µM unless noted
row,Compound,growth [%]
1,Cc1ncc(C(=O)Nc2ccc(CN3CCN(C)CC3)c(C(F)(F)F)c2)cc1C#Cc1cnc(N)c2ncccc12,30.3
2,CNC(=O)c1cc(Oc2ccc3c(c2)sc2nc(-c4ccc(OC)cc4)cn23)ccn1,56.7
3,O=C1Nc2c(C(=O)O)cccc2/C1=N/c1n[nH]c(=S)s1,95.6
4,COC(=O)c1ccc(NC(=O)Nc2ccc(C(=O)OC)cc2)cc1,104
5,COc1ccc(/C=C/C(c2cc(OC)c(OC)c(OC)c2)n2ccnc2)cc1O (configuration not stated),45.8
6,Cc1nc2sc(C(=O)Nc3cccc(Br)c3C)c(N)c2cc1C(O)c1ccccc1 (configuration not stated),42.2
7,C=C1C(=O)O[C@H]2[C@H]1CC/C(COC(=O)/C=C/C(=O)OC/C1=C/CC[C@@]3(C)O[C@H]3[C@H]3OC(=O)C(=C)[C@@H]3CC1)=C\CC[C@@]1(C)O[C@@H]21,101
8,COc1ccc(-c2ccc(-c3ccc(C(=N)N)nc3)s2)cc1Cl,15.7
9,COc1cc(/C=N/Nc2ccc(Br)cc2)cc(OC)c1OC,66.3
10,C#CCOc1cccc(-c2ncnc3cc(NC(=O)C=C)ccc23)c1,70.3
11,O=c1ccc(=O)n(-c2nc(-c3ccc([N+](=O)[O-])cc3)cs2)[nH]1,104
12,CCCCCCCCCCCCCCCCCC1=NC(C)(C)CN1CC(C)O (configuration not stated),71.4
13,CC1=C(C(=O)Nc2nc(-c3ccc(Cl)cc3)cs2)[C@H](c2ccc(O)cc2)NC(=O)N1,88.3
14,O=C(Cn1nnc2ccccc21)N/N=C/c1c[nH]c2ccccc12,80
15,Cn1c(=O)c2[nH]c(SCC(=O)Nc3ccc(C(=O)/C=C/c4ccccc4Cl)cc3)nc2n(C)c1=O,97.6
16,O=c1nc(-c2ccccc2)c2cc(-c3ccc(C(F)(F)F)nc3)ccc2[nH]1,92.9
17,CN(C)S(=O)(=O)Oc1ccc(-c2sc3cc(OS(=O)(=O)N(C)C)ccc3c2C(=O)c2ccc(OCCN3CCCCC3)cc2)cc1,87.9
18,O=S(=O)(NCCCNc1nccc(-c2c(-c3cccc(F)c3)nc3occn23)n1)c1ccc(F)cc1,73.2
19,Cc1ccc(-c2nc(N3CCNCC3)c3oc(-c4ccc(C)cc4)nc3n2)cc1,47.9
20,COc1ccc(Cn2cc3c(c2-c2ccccc2)CCc2cnoc2-3)cc1,70.2
21,CC(C)(C)n1cc(-c2ccnc(NCCCNS(=O)(=O)c3ccc(C(F)(F)F)cc3)c2)c(-c2cccc(F)c2)n1,103
22,O=C(/C=C/c1ccccc1)c1ccc(Nc2nc(Nc3ccc(F)cc3)nc(Nc3ccc(Cl)cc3)n2)cc1,94.5
23,COc1ccc2c(c1)/C(=N/c1n[nH]c(=S)s1)C(=O)N2,91.8
24,Cc1ccc2nc(NC(=O)CSc3nc(-c4ccccc4)c(C#N)c4nnnn34)sc2c1,108
25,N=C(N)c1ccc(-c2ccc(-c3cc(Cl)cc(Cl)c3)s2)nc1,52.8
26,COc1ccc(Oc2nc(Nc3ccc(N4CCOCC4)cc3)ncc2NC(=O)Nc2cc(OC)cc(OC)c2)cc1,23.3
27,CCCCNc1cc(-c2cn[nH]c2-c2cc(C)cc(OC)c2)nc(-c2cccnc2)n1,86.9

# System: HOP-62 NSCLC
# Assay: as above
# Details: 10 µM unless noted
row,Compound,growth
1,N#CSc1c[nH]c2cccc(/C=C/C(=O)/C=C(O)/C=C/c3cccc4[nH]cc(SC#N)c34)c12,-32.6% (active)
2,COCCn1cc(-c2csc(-c3c[nH]c4ccc(Br)cc34)n2)c2cccnc21,45.4%
3,N#CC1CCc2c(c(-c3ccc4nc(N)sc4c3)nc3ccc4[nH]ncc4c23)C1 (configuration not stated),54.5%
4,NS(=O)(=O)c1ccc(-c2cc(-c3nnc(SCC(=O)Nc4ccc(C(=O)/C=C/c5ccc(Cl)cc5)cc4)n3-c3ccccc3)c3ccccc3n2)cc1,100%
5,O=C(Nc1cc(Cl)ccc1O)c1cccc(Nc2ccnc(C(F)(F)F)c2)c1,64.8%
6,CC/C(Cc1ccccc1)=C(\c1ccc(OCCCN(C)C)cc1)c1ccc(OC(=O)NCc2ccccc2)cc1,85.7%
7,Clc1c(Cl)[n+](Cc2ccc3ccccc3c2)cn1Cc1ccc2ccccc2c1,-27.6% (active)
8,CSC(SC)=C(C#N)c1nc2ccccc2s1,72.5%
9,O=C(CN1CCCCCC1)Nc1nc2ccc(NCc3ccc(Cl)cc3)cc2s1,103%
10,CCC1S/C(=N\N=C(\C)c2cc3cc(Cl)ccc3o2)N(c2ccccc2)C1=O (configuration not stated),100%
11,Cc1ccc(C)c(/C=C2\CN(C(=O)OC(C)(C)C)C/C(=C\c3cc(C)ccc3C)C2=O)c1,93.4%
12,COc1ccc(-c2n[nH]c(=O)c3nc(NC(=S)Nc4ccc(Oc5ccccc5)cc4)sc23)cc1,91%
13,O=C1/C(=C\c2ccccn2)c2ccccc2N1c1c(Cl)cccc1Cl,23.3%
14,Cc1ncc(C(=O)Nc2ccc(CN3CCN(C)CC3)c(C(F)(F)F)c2)cc1C#Cc1cnc(N)c2ncccc12,20.6%
15,CNC(=O)c1cc(Oc2ccc3c(c2)sc2nc(-c4ccc(OC)cc4)cn23)ccn1,19.4%
16,O=C1Nc2c(C(=O)O)cccc2/C1=N/c1n[nH]c(=S)s1,79.7%
17,COC(=O)c1ccc(NC(=O)Nc2ccc(C(=O)OC)cc2)cc1,106%
18,COc1ccc(/C=C/C(c2cc(OC)c(OC)c(OC)c2)n2ccnc2)cc1O (configuration not stated),47.2%
19,Cc1nc2sc(C(=O)Nc3cccc(Br)c3C)c(N)c2cc1C(O)c1ccccc1 (configuration not stated),21.2%
20,C=C1C(=O)O[C@H]2[C@H]1CC/C(COC(=O)/C=C/C(=O)OC/C1=C/CC[C@@]3(C)O[C@H]3[C@H]3OC(=O)C(=C)[C@@H]3CC1)=C\CC[C@@]1(C)O[C@@H]21,96.6%

row,Compound,growth
1,COc1ccc(-c2ccc(-c3ccc(C(=N)N)nc3)s2)cc1Cl,-30.8% (active)
2,COc1cc(/C=N/Nc2ccc(Br)cc2)cc(OC)c1OC,93.1%
3,C#CCOc1cccc(-c2ncnc3cc(NC(=O)C=C)ccc23)c1,36.4%
4,O=c1ccc(=O)n(-c2nc(-c3ccc([N+](=O)[O-])cc3)cs2)[nH]1,107%
5,CCCCCCCCCCCCCCCCCC1=NC(C)(C)CN1CC(C)O (configuration not stated),85.2%
6,CC1=C(C(=O)Nc2nc(-c3ccc(Cl)cc3)cs2)[C@H](c2ccc(O)cc2)NC(=O)N1,99.1%
7,O=C(Cn1nnc2ccccc21)N/N=C/c1c[nH]c2ccccc12,36.6%
8,Cn1c(=O)c2[nH]c(SCC(=O)Nc3ccc(C(=O)/C=C/c4ccccc4Cl)cc3)nc2n(C)c1=O,90.4%
9,O=c1nc(-c2ccccc2)c2cc(-c3ccc(C(F)(F)F)nc3)ccc2[nH]1,106%
10,CN(C)S(=O)(=O)Oc1ccc(-c2sc3cc(OS(=O)(=O)N(C)C)ccc3c2C(=O)c2ccc(OCCN3CCCCC3)cc2)cc1,49.8%
11,O=S(=O)(NCCCNc1nccc(-c2c(-c3cccc(F)c3)nc3occn23)n1)c1ccc(F)cc1,63.7%
12,Cc1ccc(-c2nc(N3CCNCC3)c3oc(-c4ccc(C)cc4)nc3n2)cc1,76.1%
13,COc1ccc(Cn2cc3c(c2-c2ccccc2)CCc2cnoc2-3)cc1,30.1%
14,CC(C)(C)n1cc(-c2ccnc(NCCCNS(=O)(=O)c3ccc(C(F)(F)F)cc3)c2)c(-c2cccc(F)c2)n1,92.7%
15,O=C(/C=C/c1ccccc1)c1ccc(Nc2nc(Nc3ccc(F)cc3)nc(Nc3ccc(Cl)cc3)n2)cc1,102%
16,COc1ccc2c(c1)/C(=N/c1n[nH]c(=S)s1)C(=O)N2,99.9%
17,Cc1ccc2nc(NC(=O)CSc3nc(-c4ccccc4)c(C#N)c4nnnn34)sc2c1,97.4%
18,N=C(N)c1ccc(-c2ccc(-c3cc(Cl)cc(Cl)c3)s2)nc1,86.5%
19,COc1ccc(Oc2nc(Nc3ccc(N4CCOCC4)cc3)ncc2NC(=O)Nc2cc(OC)cc(OC)c2)cc1,48.2%
20,CCCCNc1cc(-c2cn[nH]c2-c2cc(C)cc(OC)c2)nc(-c2cccnc2)n1,95.6%
